Source: PubChem (several laboratories)
SMARCA2 activ = activators of SMARCA2 function | activation, % at 9.1 µM | AID 652017 | 370,000 compounds, 1% hits | MG213 cells, MMTV-luciferase reporter, dexamethasone, overnight; in the data active = activation above about 7.8%;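 also: 0% = vehicle wells and 100% = reference activator wells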
Rtt109 HAT inh = blocks Candida albicans Rtt109/Vps75 acetyltransferase activity; Q5AAJ8; purified Rtt109/Vps75, ThioGlo CoA-SH fluorescence, 4 h; inhibition, % at 34.9 µM; 330,000 compounds, 0.16% hits; AID 540336;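 active = inhibition of at least 50% in every replicate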
Target sequence (Q5AAJ8 whole entry, looked up): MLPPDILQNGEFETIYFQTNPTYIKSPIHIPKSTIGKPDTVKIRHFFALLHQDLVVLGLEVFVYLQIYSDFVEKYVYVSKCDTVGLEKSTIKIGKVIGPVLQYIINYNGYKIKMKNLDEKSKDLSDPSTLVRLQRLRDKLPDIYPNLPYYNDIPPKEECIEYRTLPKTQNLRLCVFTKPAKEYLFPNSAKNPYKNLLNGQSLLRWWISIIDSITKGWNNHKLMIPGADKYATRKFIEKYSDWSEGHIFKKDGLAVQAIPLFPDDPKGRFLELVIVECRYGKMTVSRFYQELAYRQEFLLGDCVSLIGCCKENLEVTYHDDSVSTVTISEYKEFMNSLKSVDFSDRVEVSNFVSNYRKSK
dFosB act-1 = enhances mouse delta FosB homodimer DNA binding; purified delta FosB, TAMRA-CDK5 oligo fluorescence polarization; percent of positive-control signal above neutral wells; 340,000 compounds, 0.99% hits; activation, % at 25 µM; P13346;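 active = mean activation above about 17%, with every replicate also reaching it, limit read from the data, passing the limit was not always enough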
Dyrk1A ADPGlo = Dyrk1A (rat) kinase inhibition. Q63470. ADP-Glo luminescence, NFATc1 peptide. inhibition, % at 12.5 µM. 310,000 compounds, 0.43% hits; in the data active = inhibition above about 50%;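 also: plate controls were vehicle with enzyme for no effect and no enzyme for full effect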
CDK5 p35 inh = CDK5/p35 (human) kinase inhibition | Q00535+Q15078 | Recombinant CDK5/p35, ADP-Glo luminescence, 60 min | inhibition, % at 10 µM | 330,000 compounds, 0.01% hits | AID 488839;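 active = highest replicate inhibition of at least 50% and at least 75% of replicates reaching 50%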;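 also: plate controls were DMSO neutral control for no effect and GW8510 at 10 µM for full effect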
esBAF inh = blocks esBAF chromatin remodeling in mouse ES cells | reporter increase, % at 12.5 µM | Bmi1-luciferase knock-in reporter, 24 h; 100% = twice the neutral-well signal | 350,000 compounds, 2% hits; in the data active = activation above about 40%;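 also: 0% = median of the plate's neutral control wells and 100% = double that signal; a rise in the Bmi1 reporter signal indicates esBAF inhibition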
dFosB act-2 = enhances mouse delta FosB homodimer binding to DNA. shares compounds with dFosB act-1. purified delta FosB, TAMRA-CDK5 oligo fluorescence polarization; normalised: neutral wells 0, positive control 100. activation, % at 24.9 µM. 2,400 tested, under 10 active. AID 588690;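 active = highest replicate activation at or above 34% and every replicate reaching that threshold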;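 also: higher polarization means more probe DNA bound by delta FosB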
* = called active by the depositor. Compounds with a hit are over-represented: about 3.2% of the library has one in this group of screens.

What do the screens show for `COc1ccc(-n2c(SCC(=O)N3CCc4ccccc43)nnc2-c2c[nH]c3ccccc23)cc1`?
SMARCA2 activ: 0.5; Rtt109 HAT inh: -6.2; dFosB act-1: 49.3*; Dyrk1A ADPGlo: -1.6; CDK5 p35 inh: 0.2; esBAF inh: -3.8; dFosB act-2: 2.7

What do the screens show for `COCC(=O)N1C[C@@H]2[C@H](c3ccccc31)[C@@H](CO)N2C(=O)c1ccccc1F`?
esBAF inh: -1.4

Results for C/C(=N\Nc1nc2ccccc2[nH]1)c1ccc([N+](=O)[O-])cc1 ?
SMARCA2 activ: -1.6; Rtt109 HAT inh: -21.1; dFosB act-1: 20.5*; Dyrk1A ADPGlo: 1.2; CDK5 p35 inh: 0.9; esBAF inh: -10.8; dFosB act-2: 1.9

What do the screens show for `CCCCc1nc2cc(C(=O)N3CCC(OCCOC)CC3)ccc2o1`?
SMARCA2 activ: 5.6; Rtt109 HAT inh: -4.2; dFosB act-1: -5.2; Dyrk1A ADPGlo: 0.9; CDK5 p35 inh: -0.2; esBAF inh: 24.0

How did CCOc1ccc(-c2nnn(CC(=O)Nc3ccccc3OC)n2)cc1OCC do in these assays?
SMARCA2 activ: 0.8; Rtt109 HAT inh: 3.9; dFosB act-1: 58.8*; Dyrk1A ADPGlo: 0.8; CDK5 p35 inh: 0.6; esBAF inh: -8.0; dFosB act-2: -0.2

How did Clc1ccc(-c2ccnc(Oc3cc(Cl)ccc3Cl)n2)cc1 do in these assays?
SMARCA2 activ: -1.2; Rtt109 HAT inh: 4.6; dFosB act-1: 18.9*; Dyrk1A ADPGlo: 0.1; CDK5 p35 inh: 0.9; esBAF inh: 1.1; dFosB act-2: -7.0

How did CN1[C@H](C(=O)NC2Cc3ccccc3C2)[C@@H](CO)[C@@H]2Cn3c(ccc(-c4cccnc4)c3=O)[C@@H]21 do in these assays?
esBAF inh: -2.8

What do the screens show for `O=C(CCC1CCN(C(=O)Cc2c(F)cccc2F)CC1)NC1CC1`?
SMARCA2 activ: 2.4; Rtt109 HAT inh: -1.1; dFosB act-1: 0.3; esBAF inh: -11.1

How did COc1ccc(-n2nc(C(=O)NCC(=O)Nc3cccc(Cl)c3)c3ccccc3c2=O)cc1OC do in these assays?
SMARCA2 activ: -2.1; Rtt109 HAT inh: -2.9; dFosB act-1: 99.7*; Dyrk1A ADPGlo: -5.8; CDK5 p35 inh: -0.7; esBAF inh: -0.3; dFosB act-2: 7.4

Results for Fc1ccc(-c2noc(-c3ccc4c(c3)CCO4)n2)cc1 ?
SMARCA2 activ: 4.1; Rtt109 HAT inh: 15.4; dFosB act-1: 27.7*; Dyrk1A ADPGlo: -4.3; CDK5 p35 inh: 0.8; esBAF inh: -2.2; dFosB act-2: 3.2

What do the screens show for `COc1ccc2nc(C)cc(Nc3ccc(C)cc3)c2c1`?
SMARCA2 activ: -0.2; Rtt109 HAT inh: 10.1; dFosB act-1: 8.3; Dyrk1A ADPGlo: 4.8; CDK5 p35 inh: 0.6; esBAF inh: 2.3

What do the screens show for `O=C(Cn1c(=O)n(-c2ccc(F)cc2)c(=O)c2sccc21)NC1CCCCC1`?
SMARCA2 activ: 4.1; Rtt109 HAT inh: -3.1; dFosB act-1: 31.3*; Dyrk1A ADPGlo: 0.0; CDK5 p35 inh: 0.7; esBAF inh: 0.2; dFosB act-2: 4.7

What do the screens show for `COc1ccc(-n2nnnc2SCC(=O)c2ccc3c(c2)OCCO3)cc1`?
SMARCA2 activ: 1.0; Rtt109 HAT inh: 1.5; dFosB act-1: 22.6*; Dyrk1A ADPGlo: -5.4; CDK5 p35 inh: -4.5; esBAF inh: -12.6; dFosB act-2: 1.7

What do the screens show for `COc1ccc(OC)c(Cc2nnc(CCC(=O)N3CCC(N4CCCCC4)CC3)o2)c1`?
SMARCA2 activ: -3.7; Rtt109 HAT inh: 3.2; dFosB act-1: -3.5; Dyrk1A ADPGlo: 5.6; CDK5 p35 inh: 1.9

How did Cc1cc(Nc2ccccc2)n(-c2ccc(C(=O)O)cc2)n1 do in these assays?
SMARCA2 activ: -3.0; Rtt109 HAT inh: 1.5; dFosB act-1: -2.5; Dyrk1A ADPGlo: -4.8; CDK5 p35 inh: -0.9

How did Cc1ccc(-n2nnnc2SCC(=O)Nc2ccc3c(c2)COC3=O)cc1C do in these assays?
SMARCA2 activ: -2.3; Rtt109 HAT inh: -1.7; dFosB act-1: 53.6*; Dyrk1A ADPGlo: -5.3; CDK5 p35 inh: -1.5; esBAF inh: 17.8; dFosB act-2: -3.4

How did O=C(CCN1C(=O)c2cccc3cccc(c23)C1=O)Nc1ccccc1 do in these assays?
SMARCA2 activ: 7.9*; Rtt109 HAT inh: -7.1; dFosB act-1: 26.6*; Dyrk1A ADPGlo: 0.3; CDK5 p35 inh: -0.3; esBAF inh: -1.2; dFosB act-2: 0.5

How did Cc1noc(C)c1S(=O)(=O)N(C)C[C@@H]1OCCCC[C@@H](C)Oc2ccc(NC(=O)Cc3ccccc3)cc2C(=O)N([C@H](C)CO)C[C@@H]1C do in these assays?
esBAF inh: 7.4

How did CN(C)c1ccc(/C=N/NC(=O)c2ccccc2Cl)cc1 do in these assays?
SMARCA2 activ: 4.8; dFosB act-1: -3.8; Dyrk1A ADPGlo: -6.1; CDK5 p35 inh: -0.2; esBAF inh: 21.5

Results for C[C@H]1CN([C@@H](C)CO)C(=O)c2cccc(NS(C)(=O)=O)c2O[C@H]1CN(C)C(=O)Nc1cccc2ccccc12 ?
esBAF inh: -3.3

Results for COCC#Cc1cnc2c(c1)C(=O)N([C@@H](C)CO)C[C@@H](C)[C@H](CN(C)S(=O)(=O)c1ccccc1)O2 ?
esBAF inh: -4.6

What do the screens show for `Cc1cc(C)cc(C(=O)Nc2ccc(NC(=O)c3cccs3)cc2)c1`?
SMARCA2 activ: -2.4; Rtt109 HAT inh: -5.0; dFosB act-1: 24.7*; Dyrk1A ADPGlo: 1.7; CDK5 p35 inh: 0.2; dFosB act-2: 3.9

How did O=C(Nc1ccc(F)c(Cl)c1)Nc1ccc(Cl)cn1 do in these assays?
SMARCA2 activ: -2.0; Rtt109 HAT inh: -0.9; dFosB act-1: 39.1*; Dyrk1A ADPGlo: 2.1; CDK5 p35 inh: 0.3; dFosB act-2: 2.1

How did O=C(COc1ccc(Cl)cc1Cl)Nc1ccc(-c2ccc(N3CCOCC3)nn2)cc1 do in these assays?
SMARCA2 activ: -2.3; Rtt109 HAT inh: -1.9; dFosB act-1: 41.9*; Dyrk1A ADPGlo: -6.7; CDK5 p35 inh: 0.1; esBAF inh: 0.5; dFosB act-2: -0.3

How did CN(C)CC(=O)Nc1ccc2c(c1)[C@H]1C[C@H](CC(=O)NCc3cccc(F)c3)O[C@H](CO)[C@H]1O2 do in these assays?
esBAF inh: -1.4

What do the screens show for `CO[C@H](CN(C)S(=O)(=O)c1ccc(F)cc1)[C@@H](C)CN(C(=O)Nc1ccccc1F)[C@H](C)CO`?
esBAF inh: 10.1
